# Experimental data: PubChem BioAssay (Tox21)
# Inconclusive results are not listed. Activity calls are given as the source filed them. The call rests on the fitted dose curve; in most records, active means well fitted curve in the direction sought with a large enough effect in the repeat runs; inconclusive means weak or mixed curves; inactive means no such curve, though single readings can be large; an effect the other way counts as inactive or inconclusive.
# Target: Cytochrome P450 2C9 (Homo sapiens) (UniProt P11712)
# Sequence (P11712 whole entry, looked up): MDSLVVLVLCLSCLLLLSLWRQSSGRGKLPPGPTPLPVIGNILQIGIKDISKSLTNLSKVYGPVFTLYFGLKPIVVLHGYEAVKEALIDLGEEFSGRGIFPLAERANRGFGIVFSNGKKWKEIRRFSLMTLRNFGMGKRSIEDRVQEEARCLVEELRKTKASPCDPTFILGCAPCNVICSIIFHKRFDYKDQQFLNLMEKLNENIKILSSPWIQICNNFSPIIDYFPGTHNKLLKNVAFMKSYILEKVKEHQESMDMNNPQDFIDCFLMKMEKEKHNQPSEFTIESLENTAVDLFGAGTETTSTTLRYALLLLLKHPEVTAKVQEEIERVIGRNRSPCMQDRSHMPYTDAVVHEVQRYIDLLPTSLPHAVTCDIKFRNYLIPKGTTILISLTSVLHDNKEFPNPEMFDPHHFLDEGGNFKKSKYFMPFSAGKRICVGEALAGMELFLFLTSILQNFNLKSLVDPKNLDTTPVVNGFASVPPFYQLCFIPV
# Experiment: Cytochrome P450 Family 2 Subfamily C Member 9 (CYP2C9) small molecule antagonists: luciferase reporter qHTS assay (AID 1671198); further: potency means the concentration at half of the fitted maximal effect
# Conditions: P450-Glo CYP2C9 enzyme assay, luciferin luminescence; series mostly up to 115 µM; activity change, negative = inhibition: at the top concentration
# Method in brief: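 CYP2C9 activity was measured with a P450-Glo proluciferin substrate. Enzyme–substrate mix was held with compound for 10 min at room temperature, then NADPH regeneration solution was added for 1 h at 37C. Luciferin product was read as luminescence.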
# Further: nearly all actives have a fitted effect of over 50% in size.
# On the % scale 0 is the no-effect control and ±100 the full control effect.
SMILES,Potency,"activity change, negative = inhibition"
c1ccc(CCCc2ccncc2)cc1,2 µM (active),
CCN(CC)c1ccc(C(=C2C=CC(=[N+](CC)CC)C=C2)c2ccc(S(=O)(=O)O)cc2S(=O)(=O)[O-])cc1,14.2 µM (active),
CC(C)(O)CCc1ccccc1,,-17.6% (inactive)
CC(C)(O)c1coc(S(=O)(=O)NC(=O)Nc2c3c(cc4c2CCC4)CCC3)c1,25.2 µM (active),
CCCCCCCCCCCCCCCC(=O)OCC,,-6.19% (inactive)
CC1C(C)(C)C2=C(C(=O)CCC2)C1(C)C (centres undefined),,-11.2% (inactive)
CCCCCCCCCCCCCC(=O)OCC(O)CO (centres undefined),22.4 µM (active),
CC(C)C(O)C(C)(C)CO (centres undefined),65.3 µM (active),
CC1CCCC(=O)C1=O (centres undefined),,0.217% (inactive)
Nc1ccc(F)cc1,,-2.62% (inactive)
CCOc1ncc(F)c(=O)[nH]1,,-7.42% [at 53 µM] (inactive)
O=S(=O)(O)CO,,-7.23% (inactive)
CCC(Cl)CC(Cl)C(Cl)C(Cl)C(Cl)C(C)Cl (centres undefined),1.38 µM (active),
O=CNNC=O,,0.377% (inactive)
CCOC(=O)C(C)O (centres undefined),,-10.7% (inactive)
CCC(CO)(CO)CO,,6.05% (inactive)
CCCCCCC(O)CCCCCCCCCCC(=O)OC (centres undefined),35.6 µM (active),
COC(C)(C)OC,,-0.0848% (inactive)
CCCCCCCC/C=C/C(=O)O,,-32.3% [at 53 µM] (inactive)
O=C(O)CO,,-7.54% (inactive)
CCCCOC(=O)CCCCC(=O)OCCCC,11.2 µM (active),
CSCC[C@H](NC(=O)[C@H](Cc1c[nH]c2ccccc12)NC(=O)CCNC(=O)OC(C)(C)C)C(=O)N[C@@H](CC(=O)O)C(=O)N[C@@H](Cc1ccccc1)C(N)=O,,-6.17% [at 53 µM] (inactive)
FC(F)(F)C(F)(F)C(F)(F)C(F)(F)CCI,,-11.7% [at 53 µM] (inactive)
CCc1ccc(C)cc1,,7.61% (inactive)
CC(C)C(=O)OCCOc1ccccc1,39.9 µM (active),
CC(C)N(C)C,,-6.15% (inactive)

# Target: Cytochrome P450 1A2 (Homo sapiens) (UniProt P05177)
# Sequence (P05177 whole entry, looked up): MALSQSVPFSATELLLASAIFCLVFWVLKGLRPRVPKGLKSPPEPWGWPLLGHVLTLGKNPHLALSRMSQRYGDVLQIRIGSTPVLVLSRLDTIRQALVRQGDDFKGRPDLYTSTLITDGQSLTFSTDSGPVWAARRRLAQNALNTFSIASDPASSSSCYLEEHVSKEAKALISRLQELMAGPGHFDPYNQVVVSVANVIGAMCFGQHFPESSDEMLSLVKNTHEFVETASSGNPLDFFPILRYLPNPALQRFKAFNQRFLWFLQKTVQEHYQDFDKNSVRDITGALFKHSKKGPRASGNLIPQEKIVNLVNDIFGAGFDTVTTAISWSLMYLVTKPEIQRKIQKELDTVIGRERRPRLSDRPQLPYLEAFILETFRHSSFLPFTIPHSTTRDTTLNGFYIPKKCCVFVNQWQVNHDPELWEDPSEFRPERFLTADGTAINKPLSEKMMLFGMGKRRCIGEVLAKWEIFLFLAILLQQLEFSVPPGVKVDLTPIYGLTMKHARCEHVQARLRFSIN
# Experiment: Cytochrome P450 Family 1 Subfamily A Member 2 (CYP1A2) small molecule antagonists: luciferase reporter qHTS assay (AID 1671199); further: potency means the concentration at half of the fitted maximal effect
# Conditions: P450-Glo CYP1A2 enzyme, luciferin luminescence, 1 h; series mostly up to 115 µM; activity change, negative = inhibition: at the top concentration
# Method in brief: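 Compounds were incubated with CYP1A2 and a luminogenic proluciferin substrate for 10 min at room temperature before the reaction was started with NADPH regeneration solution. After 1 h, detection reagent was added and light output, proportional to CYP activity, was recorded.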
SMILES,Potency,"activity change, negative = inhibition"
c1ccc(CCCc2ccncc2)cc1,1.42 µM (active),
CCN(CC)c1ccc(C(=C2C=CC(=[N+](CC)CC)C=C2)c2ccc(S(=O)(=O)O)cc2S(=O)(=O)[O-])cc1,10 µM (active),
CC(=O)OCC(C)C,,-19.4% (inactive)
CC(C)(O)c1coc(S(=O)(=O)NC(=O)Nc2c3c(cc4c2CCC4)CCC3)c1,17.8 µM (active),
CCCCCCCCCCCCCCCC(=O)OCC,,-10.4% (inactive)
CN1C(CSCC(F)(F)F)Nc2cc(Cl)c(S(N)(=O)=O)cc2S1(=O)=O (centres undefined),,1.68% [at 53 µM] (inactive)
CCCCCCCCCCCCCC(=O)OCC(O)CO (centres undefined),22.4 µM (active),
CC(C)C(O)C(C)(C)CO (centres undefined),65.3 µM (active),
Cc1cccc(C)c1NC(=O)c1cc(S(N)(=O)=O)c(Cl)cc1O,,12.1% [at 53 µM] (inactive)
CC1CCCC(=O)C1=O (centres undefined),,-14.8% (inactive)
O=C(NS(=O)(=O)/C=C/c1ccccc1)c1ccc(F)cc1Cl,,-8.17% (inactive)
Nc1ccc(F)cc1,,2.36% (inactive)
O=S(=O)(O)CO,31.3 µM (active),
O=CNNC=O,,-18.8% (inactive)
CCC(C)(C)C(=O)O,,-9.26% (inactive)
CCOC(=O)C(C)O (centres undefined),,-1.8% (inactive)
CCC(CO)(CO)CO,,-8.23% (inactive)

SMILES,Potency,"activity change, negative = inhibition"
CCN(Cc1cccc(S(=O)(=O)O)c1)c1ccc(C(=C2C=CC(=[N+](CC)Cc3cccc(S(=O)(=O)O)c3)C=C2)c2ccccc2S(=O)(=O)[O-])cc1,17.9 µM (active),
CCN(CC)c1cccc(O)c1,64.6 µM (active),
CCCCCCC(O)CCCCCCCCCCC(=O)OC (centres undefined),,-24.5% (inactive)
O=C(O)CO,,-15.3% (inactive)
CCCCOC(=O)CCCCC(=O)OCCCC,31.7 µM (active),
CC(=O)NCCO,,-13.8% (inactive)
CSCC[C@H](NC(=O)[C@H](Cc1c[nH]c2ccccc12)NC(=O)CCNC(=O)OC(C)(C)C)C(=O)N[C@@H](CC(=O)O)C(=O)N[C@@H](Cc1ccccc1)C(N)=O,,-6.59% [at 53 µM] (inactive)
FC(F)(F)C(F)(F)C(F)(F)C(F)(F)CCI,,-21.5% [at 53 µM] (inactive)
COC1CCC=CO1 (centres undefined),,-8.42% (inactive)
CCc1ccc(C)cc1,,-11.6% (inactive)
O=C(O)CCS,,-15.5% (inactive)
CC(C)C(=O)OCCOc1ccccc1,31.7 µM (active),
[Cl][Nd]([Cl])[Cl],,-19.1% (inactive)
NC(=O)CCCCC(N)=O,,-7.27% (inactive)
CC(C)N(C)C,,-27.1% (inactive)
Cc1oc(=O)oc1COC(=O)[C@@H]1N2C(=O)[C@@H](NC(=O)[C@H](N)c3ccccc3)[C@H]2SC1(C)C,,-25.2% [at 53 µM] (inactive)

# Target: Voltage-gated inwardly rectifying potassium channel KCNH2 (Homo sapiens) (UniProt Q12809)
# Sequence (Q12809 whole entry, looked up): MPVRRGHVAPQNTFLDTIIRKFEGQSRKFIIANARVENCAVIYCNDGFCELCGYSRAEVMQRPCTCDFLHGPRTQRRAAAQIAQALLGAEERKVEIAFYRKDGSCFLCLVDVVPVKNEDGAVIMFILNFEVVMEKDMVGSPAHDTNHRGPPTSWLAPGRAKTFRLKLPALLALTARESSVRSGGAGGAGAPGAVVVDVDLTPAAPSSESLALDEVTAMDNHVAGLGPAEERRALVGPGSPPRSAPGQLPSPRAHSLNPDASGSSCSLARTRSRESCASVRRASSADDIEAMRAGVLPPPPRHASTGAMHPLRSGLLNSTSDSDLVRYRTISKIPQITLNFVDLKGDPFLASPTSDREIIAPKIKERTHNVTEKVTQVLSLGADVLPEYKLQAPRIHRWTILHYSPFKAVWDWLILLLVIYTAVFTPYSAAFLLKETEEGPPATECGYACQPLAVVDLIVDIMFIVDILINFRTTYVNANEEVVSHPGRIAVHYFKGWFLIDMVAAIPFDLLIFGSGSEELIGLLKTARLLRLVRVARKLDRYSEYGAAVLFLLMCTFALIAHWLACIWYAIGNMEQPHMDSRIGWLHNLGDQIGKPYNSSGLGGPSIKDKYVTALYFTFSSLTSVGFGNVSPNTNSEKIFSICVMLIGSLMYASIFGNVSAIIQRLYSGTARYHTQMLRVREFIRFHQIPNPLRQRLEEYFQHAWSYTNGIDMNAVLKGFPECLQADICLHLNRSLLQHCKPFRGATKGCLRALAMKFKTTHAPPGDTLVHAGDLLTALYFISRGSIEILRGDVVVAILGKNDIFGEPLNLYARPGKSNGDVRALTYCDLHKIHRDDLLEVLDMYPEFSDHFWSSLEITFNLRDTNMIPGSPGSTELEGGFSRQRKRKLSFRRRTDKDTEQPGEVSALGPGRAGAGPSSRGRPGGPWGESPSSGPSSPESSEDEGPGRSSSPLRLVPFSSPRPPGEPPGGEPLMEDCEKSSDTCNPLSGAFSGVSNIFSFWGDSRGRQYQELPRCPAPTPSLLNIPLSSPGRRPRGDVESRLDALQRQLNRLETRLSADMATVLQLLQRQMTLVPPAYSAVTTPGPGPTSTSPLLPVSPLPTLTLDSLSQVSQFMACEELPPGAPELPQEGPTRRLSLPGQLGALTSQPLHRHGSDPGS
# Experiment: Human Ether-a-go-go-Related Gene (hERG) channel small molecule antagonists: fluorescence cell-based qHTS assay (AID 1671200);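 further: hERG-expressing U2OS cells given a thallium stimulus after FluxOR II dye loading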
# Conditions: hERG-U2OS cells, FluxOR thallium flux fluorescence; series mostly up to 76.8 µM; activity change, negative = inhibition: at the top concentration
# Method in brief: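 Thallium served as the potassium surrogate; its influx into dye-loaded U2OS cells carrying the channel was measured by fluorescence over 2 min.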
row,SMILES,"activity change, negative = inhibition"
1,c1ccc(CCCc2ccncc2)cc1,-4.25% (inactive)
2,CCN(CC)c1ccc(C(=C2C=CC(=[N+](CC)CC)C=C2)c2ccc(S(=O)(=O)O)cc2S(=O)(=O)[O-])cc1,-7.46% (inactive)
3,CC(C)(O)CCc1ccccc1,5.44% (inactive)
4,CC(=O)OCC(C)C,7.14% (inactive)
5,CC(C)(O)c1coc(S(=O)(=O)NC(=O)Nc2c3c(cc4c2CCC4)CCC3)c1,-2.65% (inactive)
6,CCCCCCCCCCCCCCCC(=O)OCC,1.78% (inactive)
7,CC1C(C)(C)C2=C(C(=O)CCC2)C1(C)C (centres undefined),-7.35% (inactive)
8,CC(C)C(O)C(C)(C)CO (centres undefined),-9.17% (inactive)
9,Cc1cccc(C)c1NC(=O)c1cc(S(N)(=O)=O)c(Cl)cc1O,0.915% [at 35.3 µM] (inactive)
10,CC1CCCC(=O)C1=O (centres undefined),2.99% (inactive)
11,O=C(NS(=O)(=O)/C=C/c1ccccc1)c1ccc(F)cc1Cl,-1.97% (inactive)
12,CCOc1ncc(F)c(=O)[nH]1,2.26% [at 35.3 µM] (inactive)
13,O=S(=O)(O)CO,-0.529% (inactive)
14,O=CNNC=O,-0.124% (inactive)
15,CCC(C)(C)C(=O)O,0.857% (inactive)
16,CCOC(=O)C(C)O (centres undefined),-3.17% (inactive)
17,CCC(CO)(CO)CO,0.144% (inactive)
18,CCCCCCC(O)CCCCCCCCCCC(=O)OC (centres undefined),-1.38% (inactive)
19,CCCCCCCC/C=C/C(=O)O,-0.159% [at 35.3 µM] (inactive)
20,O=C(O)CO,1.58% (inactive)
21,CCCCOC(=O)CCCCC(=O)OCCCC,-7.24% (inactive)
22,CC(=O)NCCO,-1.37% (inactive)
23,CSCC[C@H](NC(=O)[C@H](Cc1c[nH]c2ccccc12)NC(=O)CCNC(=O)OC(C)(C)C)C(=O)N[C@@H](CC(=O)O)C(=O)N[C@@H](Cc1ccccc1)C(N)=O,10.8% [at 35.3 µM] (inactive)
24,COC1CCC=CO1 (centres undefined),1.37% (inactive)
25,CCc1ccc(C)cc1,0.0213% (inactive)
26,O=C(O)CCS,1.28% (inactive)
27,CC(C)C(=O)OCCOc1ccccc1,0.613% (inactive)
28,[Cl][Nd]([Cl])[Cl],-5.56% (inactive)
29,NC(=O)CCCCC(N)=O,-6.11% (inactive)
30,Cc1oc(=O)oc1COC(=O)[C@@H]1N2C(=O)[C@@H](NC(=O)[C@H](N)c3ccccc3)[C@H]2SC1(C)C,0.312% [at 35.3 µM] (inactive)
